From PubChem
Compounds with a hit are over-represented: about 2.2% of the library has one in this group of screens.
IL2 activator: IL-2 activation; IL-2 activation reporter assay, cell-based qHTS; stimulated with anti-CD3/CD4/CD28 beads; in transgenic mouse T cells; activation, % (series mostly up to about 46 µM); actives 0.065% (n = 360,000); AID 652025; in the data active = activation above about 50%; inconclusive = mostly about 30% to 49%
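Using fluorescent plate cytometry, EGFP and DsRed are detected in transgenic mouse T cells stimulated 18 h at 37 degrees C with antibody-coated beads after 60 min compound pretreatment.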
BRCA1 expr act: BRCA1 expression activation. AID 624202. actives 1.1% (n = 380,000). MCF7-BRCA1-FFLuc reporter, luminescence, 48 h; response scale: scaled: vehicle 0%, 10 µM genistein 100%. Potency, µM (titrated, usually from 46.1 µM), actives largely listed as activators; also: nearly all actives have a fitted effect of over 80% in size
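Activators of BRCA1 expression were detected as increased firefly luciferase luminescence in engineered MCF7 cells after 48 h compound incubation. Signals were scaled to genistein 10 microM as full activation.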
Giardia kill: kills Giardia lamblia. actives 0.15% (n = 340,000). AID 540267. activity change, % at 7.66 µM, hits read low. Giardia lamblia trophozoite viability; in the data active = activity change below about -80%; inconclusive = between about -30% and that limit;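 also: parasites exposed to compound for two days anaerobically before the ATP read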
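Giardia lamblia trophozoites (100 cells/well) were incubated with compounds for 48 h at 37 deg C under anaerobic conditions. Viability was read as ATP content by one-step luminescence after 15-30 min at room temperature.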
TrxR1 substrate: is turned over as a substrate by rat TrxR1 | O89049 | purified TrxR1 substrate turnover, NADPH consumption readout | Potency, µM (highest dose often 114 µM) | actives 0.01% (n = 390,000) | AID 588456; also: nearly all actives have a fitted effect of over 50% in size
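Rat TrxR1, dispensed at 90 nM, was prereduced with 400 uM NADPH (final) for 5 min at ~22 deg C, then incubated with compound 15 min before 400 uM selenite. A first-read NADPH fluorescence drop versus no-compound background flagged substrates.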
TrxR1 inh: inhibitors of rat thioredoxin reductase 1; O89049; recombinant rTrxR1, NADPH fluorescence consumption, selenite substrate; Potency, µM (series often up to 114 µM), hits mostly inhibitors; actives 1% (n = 390,000); also: nearly all actives have a fitted effect of over 65% in size
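Rat TrxR1 (90 nM in the dispensed reagent) was pre-reduced with 400 uM NADPH for 5 min at room temperature, then incubated with compound for 15 min. After 400 uM selenite was added, NADPH fluorescence (Ex 340/Em 450 nm) was followed for 8 min.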
mIDH1 inhibitor: blocks human mutant IDH1 R132H enzyme. O75874. IDH1-R132H enzyme, NADPH consumption, diaphorase/resazurin fluorescence. Potency, µM (doses to about 76.6 µM), hits mostly inhibitors. actives 0.093% (n = 390,000); also: nearly all actives have a fitted effect of over 65% in size
Target sequence (O75874 whole entry R132H, stated change not applied): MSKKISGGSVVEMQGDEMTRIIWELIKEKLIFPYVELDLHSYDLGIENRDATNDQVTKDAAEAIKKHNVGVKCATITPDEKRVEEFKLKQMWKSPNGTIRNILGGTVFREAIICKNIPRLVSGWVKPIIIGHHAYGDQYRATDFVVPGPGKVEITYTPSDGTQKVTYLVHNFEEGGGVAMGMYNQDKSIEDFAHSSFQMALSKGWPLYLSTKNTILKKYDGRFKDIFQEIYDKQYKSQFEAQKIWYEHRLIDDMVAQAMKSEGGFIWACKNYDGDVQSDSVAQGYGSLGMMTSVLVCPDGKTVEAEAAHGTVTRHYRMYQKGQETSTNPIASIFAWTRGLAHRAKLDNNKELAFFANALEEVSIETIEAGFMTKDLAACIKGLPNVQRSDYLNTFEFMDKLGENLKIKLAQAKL
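IDH1-R132H (0.5 ug/mL) preincubated 30 min with compound, then NADPH (0.016 mM) and alpha-KG (2 mM) added; 80 min at RT, pH 7.5. Remaining NADPH coupled via diaphorase/resazurin to fluorescence (540/590 nm); concentration-response curves normalized to no-enzyme control.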
Resorufin autofl: interferes with resorufin fluorescence in IDH1 counter-screen; inhibition of signal, % at 51.2 µM; 750 tested, under 10 active; Resorufin detection reagent fluorescence interference, cell-free; AID 623980; shares compounds with mIDH1 inhibitor
WT IDH1 inh: inhibits human wild-type IDH1, mutant selectivity check. shares compounds with mIDH1 inhibitor. WT IDH1 enzyme, NADPH diaphorase/resazurin fluorescence. Potency, µM (highest dose often 115 µM), most hits filed as inhibitors. actives 9% (n = 750); also: nearly all actives have a fitted effect of over 55% in size
Target sequence (O75874 whole entry, looked up): as the sequence (O75874 whole entry R132H, stated change not applied) above, with H132R counted along it
mIDH1 confirm: inhibits human mutant IDH1 enzyme in cherrypick confirmation | shares compounds with mIDH1 inhibitor | IDH1 R132H enzyme, NADPH diaphorase/resazurin fluorescence | Potency, µM (titrated, usually from 76.6 µM), usual class: inhibitors | actives 83% (n = 750); also: nearly all actives have a fitted effect of over 50% in size
Of the large screens only hits and unclear results are named; the others gave an inactive call (follow-up assays come after a bar, where shown). Unless noted, calls follow the shape of the dose curve; as a rule, active = well fitted curve in the direction sought with a large enough effect; inconclusive = small, poorly fitted or top-dose-only effect, or another doubt; inactive = no such curve, though single readings can be large; an effect the other way counts as inactive or inconclusive.

COc1cccc(C(C(=O)NC2CCCCC2)N(C(=O)c2cccs2)c2ccc3c(c2)OCO3)c1 (configuration not stated)	mIDH1 inhibitor inconclusive | Resorufin autofl inactive | WT IDH1 inh inactive | mIDH1 confirm inactive
CCc1ccc(NC(=O)Cn2c(=O)n(CC3CCCO3)c(=O)c3cc(OC)c(OC)cc32)cc1 (configuration not stated)	none (no result: IL2 activator, Giardia kill)
CNc1ccc(Br)cc(C(=O)/C=C/c2ccc(Cl)cc2Cl)c1=O	none
Cc1cc(NC(=O)CCC(=O)N(c2cccc(F)c2)C(C(=O)NC2CCCC2)c2ccc(C)o2)no1 (configuration not stated)	mIDH1 inhibitor inconclusive | Resorufin autofl inactive | WT IDH1 inh inactive | mIDH1 confirm 22.4µM
O=C(Nc1ccc(N2CCN(C(=O)c3ccco3)CC2)cc1)c1cc(Br)ccc1Cl	none
Cc1cc(NC(=O)CCC(=O)N(c2cccc(F)c2)C(C(=O)NC2CCCC2)c2ccccc2)no1 (configuration not stated)	mIDH1 inhibitor 46.5µM | Resorufin autofl inactive | WT IDH1 inh inactive | mIDH1 confirm 15.8µM
O=C(NCc1nnc(SCC(=O)N2CCc3ccccc32)o1)c1ccco1	none
Cc1onc(-c2c(F)cccc2Cl)c1C(=O)Nc1cc(S(=O)(=O)N2CCCCC2)ccc1O	Giardia kill inconclusive, mIDH1 inhibitor 52µM | Resorufin autofl inactive | WT IDH1 inh inactive | mIDH1 confirm 35µM
COc1ccc(N/C=C\C(=O)c2ccc3c(c2)OCO3)cc1	none
COc1cccc(NC(=O)c2sc3nc(N4CCOCC4)c4c(c3c2N)CCCC4)c1	mIDH1 inhibitor inconclusive | Resorufin autofl inactive | WT IDH1 inh inactive | mIDH1 confirm 7.08µM
COc1cccc(N=NC2C(=O)N(C(N)=S)N=C2C)c1 (configuration not stated)	BRCA1 expr act inconclusive, mIDH1 inhibitor inconclusive | Resorufin autofl inactive | WT IDH1 inh inactive | mIDH1 confirm inactive
COc1ccccc1NC(=O)CN1CCN(CC(=O)Nc2cc(C)ccc2OC)CC1	none
Cc1cc(NS(=O)(=O)c2ccc(NC(=S)NC(=O)c3ccncc3)cc2)no1	none
CCN1C(=O)C2(c3ccccc31)c1c(oc3ccc(F)cc3c1=O)C(=O)N2CCCOC (configuration not stated)	none (no result: IL2 activator, Giardia kill)
COc1ccc(OC)c(N(C(=O)c2snc(C(N)=O)c2N)C(C(=O)NCc2ccccc2)c2ccc(O)cc2)c1 (configuration not stated)	mIDH1 inhibitor inconclusive | Resorufin autofl inactive | WT IDH1 inh inactive | mIDH1 confirm 22.4µM
COc1cccc(C(C(=O)NC2CCCCC2)N(C(=O)Cc2cccs2)c2ccc(-n3cnnn3)c(OC)c2)c1 (configuration not stated)	mIDH1 inhibitor inconclusive | Resorufin autofl inactive | WT IDH1 inh inactive | mIDH1 confirm 8.9µM
CC(=O)Cc1nsc(Nc2ccc(F)cc2)n1	BRCA1 expr act inconclusive
CC(=O)SC1CC(=O)N(c2ccc(C(C)(C)C)cc2)C1=O (configuration not stated)	mIDH1 inhibitor inconclusive | Resorufin autofl inactive | WT IDH1 inh inactive | mIDH1 confirm 22µM
C=CS(=O)(=O)c1ccc(Oc2ccc(S(=O)(=O)C=C)cc2)cc1	TrxR1 inh 5.01µM, mIDH1 inhibitor 31.6µM | Resorufin autofl inactive | WT IDH1 inh inconclusive | mIDH1 confirm 11.2µM
CCOC(=O)C1CCN(c2c(C(=O)c3ccc(C)cc3)cnc3ccc(F)cc23)CC1	none (no result: IL2 activator, Giardia kill)
Cc1ccc(NC(=O)c2ccc(F)cc2F)cc1	BRCA1 expr act inconclusive
CC1=CC(C)(C)N2C(=O)C3(C(C#N)=C(N)Oc4cc(O)ccc43)c3c(C)c(C)cc1c32 (configuration not stated)	mIDH1 inhibitor 23.3µM | Resorufin autofl inactive | WT IDH1 inh inactive | mIDH1 confirm 20µM
CCCCc1nn2c(=O)cc(COC(=O)c3cccc(OC)c3)nc2s1	none (no result: IL2 activator, Giardia kill)
COc1cc(N(C(=O)Cc2cccs2)C(C(=O)NC2CCCCC2)c2cccc(OC)c2OC)ccc1-n1cnnn1 (configuration not stated)	mIDH1 inhibitor inconclusive | Resorufin autofl inactive | WT IDH1 inh inactive | mIDH1 confirm inconclusive
CSc1cccc(Nc2nc3c(S(=O)(=O)c4ccccc4)nnn3c3ccc(Cl)cc23)c1	none (no result: IL2 activator, BRCA1 expr act, Giardia kill)
Cc1ccc(NC(=O)Cc2ccc(-n3c(C)nc4cccnc43)cc2)c(Cl)c1	none (no result: IL2 activator, BRCA1 expr act, Giardia kill)
CCOC(=O)c1cccc(NC(=O)c2cc3c(=O)n(Cc4cccnc4)ccc3nc2C)c1	none (no result: IL2 activator, BRCA1 expr act, Giardia kill)
Cc1ccc(NC(=O)CN2C(=O)COc3ccc(S(=O)(=O)N4CCCCCC4)cc32)cc1Cl	mIDH1 inhibitor inconclusive (no result: IL2 activator, BRCA1 expr act, Giardia kill) | Resorufin autofl inactive | WT IDH1 inh inactive | mIDH1 confirm 14.1µM
OCCN(CCO)c1ccc(C(c2ccccc2Cl)c2ccc(N(CCO)CCO)cc2Cl)c(Cl)c1	mIDH1 inhibitor 18.5µM | Resorufin autofl inactive | WT IDH1 inh 39.8µM | mIDH1 confirm 12.6µM
CCC(=O)Oc1ccc2c(=O)c(-c3ccc4ccccc4n3)c(CC)oc2c1C	mIDH1 inhibitor 52µM | Resorufin autofl inactive | WT IDH1 inh inactive | mIDH1 confirm 7.1µM
CCCc1noc2c1C(c1cc(Br)ccc1F)C(C#N)=C(N)N2 (configuration not stated)	mIDH1 inhibitor 52µM | Resorufin autofl inactive | WT IDH1 inh inactive | mIDH1 confirm 40µM
Cc1cc2oc(C(=O)Nc3cccc(-c4nc5ccccc5o4)c3)c(C)c2cc1C	none (no result: IL2 activator, Giardia kill)
CC(C)(C)c1cc(CP(=O)(c2ccccc2)c2ccccc2)cc(C(C)(C)C)c1O	mIDH1 inhibitor inconclusive | Resorufin autofl inactive | WT IDH1 inh inactive | mIDH1 confirm 28µM
CC(C)(C)c1csc(NC(=O)c2ccncc2)n1	none
S=C(NCCCc1cnc[nH]1)NCCCN(Cc1ccc(Cl)cc1)c1cc(-c2ccccc2)ccn1	none (no result: IL2 activator, mIDH1 inhibitor)
O=C(COc1ccccc1-c1ccccc1)NCCN1C(=O)S/C(=C\c2cccnc2)C1=O	mIDH1 inhibitor 46.5µM | Resorufin autofl inactive | WT IDH1 inh inactive | mIDH1 confirm 28.2µM
